Residue numbers refer to the chain shown, from its start.

The text below walks through data of publication PMC8384837, “Expanding the binding specificity for RNA recognition by a PUF domain”.

Common to all, as to experiment: yeast three-hybrid, YBZ-1, SC-Leu-His + 0.5 mM 3-AT, 4 days
Details in all cases: tags: N-Gal4 AD-HA kept; label: inside an RPR1-promoter hybrid RNA with tandem MS2 sites; ssRNA

For one test, the target named is PUM1 PUF domain R5-RQD (Homo sapiens, UniProt Q14671 828-1176, C1007R;R1008Q;Q1011D). In short, it runs like this: (§1)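 Each repeat of the Pumilio-1 PUF domain was randomized at its three base-contacting residues, and these libraries were co-expressed from a centromeric plasmid with matching RNA elements in strain YBZ-1. After four days on SC-Leu (input) or SC-Leu-His + 0.5 mM 3-AT (selection), the repeat regions were PCR-amplified and Illumina-sequenced. The interaction score compares variant frequency between input and selection as a log change, computed in log2 with a pseudocount of 1 for absent variants.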

In another test the target is PUM1 PUF domain R5-KAC (Homo sapiens, UniProt Q14671 828-1176, C1007K;R1008A;Q1011C). An outline of the steps: as §1
The target of another test is PUM1 PUF domain R5-KLC (Homo sapiens, UniProt Q14671 828-1176, C1007K;R1008L;Q1011C). An outline of the steps:
as §1

Another test addresses PUM1 PUF domain R5-LWR (Homo sapiens, UniProt Q14671 828-1176, C1007L;R1008W;Q1011R). In short, it runs like this:
as §1

The target in a further test is PUM1 PUF domain R5-GKC (Homo sapiens, UniProt Q14671 828-1176, C1007G;R1008K;Q1011C). In short, it runs like this: as §1
A further test deals with PUM1 PUF domain R4-INC (Homo sapiens, UniProt Q14671 828-1176, N971I;H972N;Q975C). In short, it runs like this: as §1
The target of a further test is T1, PUM1 PUF domain R6-NRR (Homo sapiens, UniProt Q14671 828-1176, Y1044R;Q1047R).
T1 sequence: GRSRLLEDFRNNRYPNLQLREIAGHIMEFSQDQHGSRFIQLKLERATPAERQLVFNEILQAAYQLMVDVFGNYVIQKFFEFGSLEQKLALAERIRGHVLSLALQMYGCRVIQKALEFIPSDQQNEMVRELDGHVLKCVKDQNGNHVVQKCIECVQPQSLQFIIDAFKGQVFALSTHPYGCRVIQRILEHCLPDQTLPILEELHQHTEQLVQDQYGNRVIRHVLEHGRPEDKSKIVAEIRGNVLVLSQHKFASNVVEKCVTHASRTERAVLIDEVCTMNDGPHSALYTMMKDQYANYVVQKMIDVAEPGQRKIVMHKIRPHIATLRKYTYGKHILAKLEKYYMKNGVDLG
An outline of the steps:
as §1

Another test has as its target PUM1 PUF domain R1-KCR (Homo sapiens, UniProt Q14671 828-1176, S863K;R864C;Q867R). An outline of the steps: as §1
The target in the next test is PUM1 PUF domain R1-RYE (Homo sapiens, UniProt Q14671 828-1176, S863R;R864Y;Q867E). In short, it runs like this: as §1
The next test addresses PUM1 PUF domain R1-KDR (Homo sapiens, UniProt Q14671 828-1176, S863K;R864D;Q867R). In short, it runs like this: as §1
In another test the target is PUM1 PUF domain R3-LWK (Homo sapiens, UniProt Q14671 828-1176, C935L;R936W;Q939K). An outline of the steps: as §1
The target of the next test is PUM1 PUF domain R3-MFG (Homo sapiens, UniProt Q14671 828-1176, C935M;R936F;Q939G). In short, it runs like this: as §1
A further test addresses PUM1 PUF domain R3-YRV (Homo sapiens, UniProt Q14671 828-1176, C935Y;Q939V). In short, it runs like this:
as §1

The next test concerns the target PUM1 PUF domain R3-FCR (Homo sapiens, UniProt Q14671 828-1176, C935F;R936C;Q939R). In short, it runs like this: as §1
The target in a further test is PUM1 PUF domain R5-NSD (Homo sapiens, UniProt Q14671 828-1176, C1007N;R1008S;Q1011D). In short, it runs like this: as §1
A further test addresses T2, PUM1 PUF domain R6-FYM (Homo sapiens, UniProt Q14671 828-1176, N1043F;Q1047M).
T2 sequence: T1 sequence with N216F, R217Y, R220M
An outline of the steps:
as §1

For another test, the target named is PUM1 PUF domain R3-VRN (Homo sapiens, UniProt Q14671 828-1176, C935V;Q939N). In short, it runs like this: as §1
For a further test, the target named is PUM1 PUF domain R3-DFA (Homo sapiens, UniProt Q14671 828-1176, C935D;R936F;Q939A). In short, it runs like this:
as §1

For a further test, the target named is PUM1 PUF domain R5-GFI (Homo sapiens, UniProt Q14671 828-1176, C1007G;R1008F;Q1011I). In short, it runs like this: as §1
The next test has as its target PUM1 PUF domain R7-LTV (Homo sapiens, UniProt Q14671 828-1176, S1079L;N1080T;E1083V). In short, it runs like this:
as §1

PUM1 PUF domain R7-LTV, sequence (Q14671 828-1176 S1079L/N1080T/E1083V): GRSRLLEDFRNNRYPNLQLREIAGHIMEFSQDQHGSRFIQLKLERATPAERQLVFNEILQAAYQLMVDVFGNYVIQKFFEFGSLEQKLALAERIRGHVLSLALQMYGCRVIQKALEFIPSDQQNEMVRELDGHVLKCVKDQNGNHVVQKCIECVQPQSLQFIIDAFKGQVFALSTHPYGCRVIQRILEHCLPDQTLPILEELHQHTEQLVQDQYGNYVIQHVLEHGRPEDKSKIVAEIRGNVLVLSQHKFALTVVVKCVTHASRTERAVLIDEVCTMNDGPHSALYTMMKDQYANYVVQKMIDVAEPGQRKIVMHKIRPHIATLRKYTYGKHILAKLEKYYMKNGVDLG

On to “GGCUAGAACUAGUGGAUCCCCCGGCGCCCGGCGGCUCGAGCCCGGGUAAGUGUCAAUAGUCUGCAUGCCGCCGGGCGCCAUGCCUGCAGGUCGACUCUAGAAAACAUG”, for which the binding signal with PUM1 PUF domain R5-RQD is 3.67 log2 enrichment (interaction score); in the test with PUM1 PUF domain R5-KAC it was 4.63 log2 enrichment (interaction score); in the test with PUM1 PUF domain R5-KLC, 2.5 log2 enrichment (interaction score); with PUM1 PUF domain R5-LWR, 3.23 log2 enrichment (interaction score); with PUM1 PUF domain R5-GKC, 2.56 log2 enrichment (interaction score).
As to “GGCUAGAACUAGUGGAUCCCCCGGCGCCCGGCGGCUCGAGCCCGGGUAAGUGUAUAUAGUCUGCAUGCCGCCGGGCGCCAUGCCUGCAGGUCGACUCUAGAAAACAUG”, in the test with PUM1 PUF domain R4-INC, the binding signal was 4.14 log2 enrichment (interaction score).
Turning to “GGCUAGAACUAGUGGAUCCCCCGGCGCCCGGCGGCUCGAGCCCGGGUAAGUGCAAAUAGUCUGCAUGCCGCCGGGCGCCAUGCCUGCAGGUCGACUCUAGAAAACAUG”, the binding signal in the test with PUM1 PUF domain R6-NRR was 4.48 log2 enrichment (interaction score).
In the case of “GGCUAGAACUAGUGGAUCCCCCGGCGCCCGGCGGCUCGAGCCCGGGUAAGUGUAAAUCGUCUGCAUGCCGCCGGGCGCCAUGCCUGCAGGUCGACUCUAGAAAACAUG”, the values for the binding signal in the test with PUM1 PUF domain R1-KCR, in the test with PUM1 PUF domain R1-RYE and in the test with PUM1 PUF domain R1-KDR were 7.51 log2 enrichment (interaction score), 1.44 log2 enrichment (interaction score) and 3.98 log2 enrichment (interaction score), respectively.
Consider “GGCUAGAACUAGUGGAUCCCCCGGCGCCCGGCGGCUCGAGCCCGGGUAAGUGUAAAUGGUCUGCAUGCCGCCGGGCGCCAUGCCUGCAGGUCGACUCUAGAAAACAUG”, for which, in the test with PUM1 PUF domain R1-KCR, the binding signal was 2.46 log2 enrichment (interaction score).
“GGCUAGAACUAGUGGAUCCCCCGGCGCCCGGCGGCUCGAGCCCGGGUAAGUGUAAAUUGUCUGCAUGCCGCCGGGCGCCAUGCCUGCAGGUCGACUCUAGAAAACAUG”: the binding signal with PUM1 PUF domain R1-KCR was 5.43 log2 enrichment (interaction score); in the test with PUM1 PUF domain R1-RYE it was 2.61 log2 enrichment (interaction score).
Consider “GGCUAGAACUAGUGGAUCCCCCGGCGCCCGGCGGCUCGAGCCCGGGUAAGUGUAAUUAGUCUGCAUGCCGCCGGGCGCCAUGCCUGCAGGUCGACUCUAGAAAACAUG”, for which the binding signal with PUM1 PUF domain R3-LWK is 5.28 log2 enrichment (interaction score); in the test with PUM1 PUF domain R3-MFG, 4.71 log2 enrichment (interaction score); with PUM1 PUF domain R3-YRV, 0.78 log2 enrichment (interaction score); with PUM1 PUF domain R3-FCR it was 1.6 log2 enrichment (interaction score).
Regarding “GGCUAGAACUAGUGGAUCCCCCGGCGCCCGGCGGCUCGAGCCCGGGUAAGUGUAAGUAGUCUGCAUGCCGCCGGGCGCCAUGCCUGCAGGUCGACUCUAGAAAACAUG”, the binding signal in the test with PUM1 PUF domain R3-MFG was 5.73 log2 enrichment (interaction score); with PUM1 PUF domain R3-YRV it was 4.59 log2 enrichment (interaction score); in the test with PUM1 PUF domain R3-FCR it was 5.77 log2 enrichment (interaction score).
For the sequence “GGCUAGAACUAGUGGAUCCCCCGGCGCCCGGCGGCUCGAGCCCGGGUAAGUGUUAAUAGUCUGCAUGCCGCCGGGCGCCAUGCCUGCAGGUCGACUCUAGAAAACAUG”, the results for the binding signal with PUM1 PUF domain R5-KAC and with PUM1 PUF domain R5-NSD were 3.67 log2 enrichment (interaction score) and 4.22 log2 enrichment (interaction score), respectively.
As to “GGCUAGAACUAGUGGAUCCCCCGGCGCCCGGCGGCUCGAGCCCGGGUAAGUGUAAAUAGUCUGCAUGCCGCCGGGCGCCAUGCCUGCAGGUCGACUCUAGAAAACAUG”, the binding signal with PUM1 PUF domain R3-LWK is 3.42 log2 enrichment (interaction score); with PUM1 PUF domain R6-FYM it was 2.99 log2 enrichment (interaction score); with PUM1 PUF domain R3-MFG it was 2.43 log2 enrichment (interaction score); with PUM1 PUF domain R3-YRV it was 0.2 log2 enrichment (interaction score); with PUM1 PUF domain R3-VRN, 3.59 log2 enrichment (interaction score); in the test with PUM1 PUF domain R5-GKC, 0.78 log2 enrichment (interaction score). In addition, the binding signal with PUM1 PUF domain R3-DFA was 6.17 log2 enrichment (interaction score); in the test with PUM1 PUF domain R5-GFI, 6.14 log2 enrichment (interaction score); in the test with PUM1 PUF domain R6-NRR it was 4.3 log2 enrichment (interaction score).
Regarding “GGCUAGAACUAGUGGAUCCCCCGGCGCCCGGCGGCUCGAGCCCGGGUAAGUUUAAAUAGUCUGCAUGCCGCCGGGCGCCAUGCCUGCAGGUCGACUCUAGAAAACAUG”, in the test with PUM1 PUF domain R7-LTV, the binding signal was 4.94 log2 enrichment (interaction score).
